According to PubChem BioAssay (EPA / NIEHS):
Active and inactive are the calls of the source. The calls were made as follows: active = hit-call score of the fitted dose curve at least 0.9, where 1 is the maximum; inactive = score below 0.9.

System: not listed separately
Assay: ATG_CRE_CIS: Attagene CIS-FACTORIAL HepG2 Assay for human cAMP Responsive Element (CRE) binding protein 3 (AID 2282926)
Settings: HepG2 CRE cis-reporter, Attagene multiplexed mRNA; actives raise or lower the signal
Method in brief: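 HepG2 cells transiently transfected with cis-element-driven multiple reporter transcription units; CRE reporter mRNA measured 24 h after dosing by RT-PCR, 6-FAM labelling, HpaI digestion and capillary electrophoresis. Bidirectional fit versus DMSO baseline.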

SMILES | outcome | AC50
Nc1ccc(-c2ccc(N)c(N)c2)cc1N | inactive | 
CCOP(O)OCC | inactive | 
C#CC1(O)CCCCC1 | inactive | 
O=c1[nH]c(Cl)c(Cl)cc1Cl | inactive | 
CCC(C)c1cc(C(C)(C)C)cc(-n2nc3ccccc3n2)c1O (stereo not drawn) | inactive | 
[CH3][Sn]([Cl])([Cl])[Cl] | inactive | 
Nc1c(Cl)c(Cl)c(Cl)c(Cl)c1Cl | inactive | 
COC(=O)c1ccccc1S(=O)(=O)NC(=O)Nc1nc(C)cc(C)n1 | inactive | 
Nc1ccccc1C(=O)OCCc1ccccc1 | inactive | 
N#Cc1cccc(C#N)c1 | inactive | 
O=C(O)CCCc1ccc(N(CCCl)CCCl)cc1 | inactive | 
Nc1cc(Cl)cc(Cl)c1 | inactive | 
COc1ncc(F)c2nc(S(=O)(=O)Nc3c(F)cccc3F)nn12 | inactive | 
COC(C)(C)CCC[C@H](C)C/C=C/C(C)=C/C(=O)OC(C)C | inactive | 
[CH3][Sn]([CH3])([Cl])[Cl] | inactive | 
BrCBr | inactive | 
CCc1cccc(C)c1N(C(=O)CCl)[C@@H](C)COC | inactive | 
O=P1(NCCCl)OCCCN1CCCl (stereo not drawn) | inactive | 
CC(Cc1ccc(C(C)(C)C)cc1)CN1C[C@@H](C)O[C@@H](C)C1 (stereo partly drawn) | inactive | 
O=C(O)c1cc[c]([Hg][Cl])cc1 | inactive | 

SMILES | outcome | AC50
C[N+](C)(C)CC(=O)O | inactive | 
O=S(=O)(c1ccccc1)c1ccccc1 | inactive | 
Clc1ccc(-c2ccccc2)cc1 | inactive | 
CN(C)C(=O)C(c1ccccc1)c1ccccc1 | inactive | 
C=CCc1ccc(OC(=O)Cc2ccccc2)c(OC)c1 | inactive | 
O=P(O)(Oc1ccccc1)Oc1ccccc1 | inactive | 
CC1CCCC1.[C-]#[O+].[C-]#[O+].[C-]#[O+].[Mn] | inactive | 
O=C(O)COc1ccccc1 | inactive | 
[Cl][Sb]([Cl])[Cl] | inactive | 
CCC(=O)c1ccc(Cl)cc1 | inactive | 
Cc1ccc(N(SC(F)(Cl)Cl)S(=O)(=O)N(C)C)cc1 | inactive | 
CC1(C)CC(=O)CC(C)(C)N1[O] | inactive | 
SCc1ccco1 | inactive | 
O=CNC(N1CCN(C(NC=O)C(Cl)(Cl)Cl)CC1)C(Cl)(Cl)Cl (stereo not drawn) | inactive | 
Oc1cc(Cl)ccc1Cl | inactive | 
O=[N+]([O-])c1cc(C(F)(F)F)c(Cl)c([N+](=O)[O-])c1Cl | inactive | 
C[C@]12CCC(=O)C(O)=C1CC[C@@H]1[C@@H]2CC[C@]2(C)C(=O)CC[C@@H]12 | inactive | 
CSc1nc(N=[N+]=[N-])nc(NC(C)C)n1 | inactive | 
O=[N+]([O-])O.O=[N+]([O-])O.[Cd] |  | 1980 nM (active)

Target: CCAAT/enhancer-binding protein beta (Homo sapiens) (UniProt P17676)
Assay: ATG_C_EBP_CIS: Attagene CIS-FACTORIAL HepG2 Assay for human CCAAT/Enhancer Binding Protein (C/EBP) beta (AID 2282927)
Settings: HepG2 Attagene cis-factorial transcription factor reporter; actives raise or lower the signal
Method in brief: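 HepG2 transiently transfected with multiplexed reporter units under cis-regulatory promoters reporting endogenous C/EBPb activity. After 24 h exposure, reporter mRNA assayed by RT-PCR, fluorescent labelling, HpaI digestion and capillary electrophoresis; bidirectional fitting versus DMSO.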

Chain of CCAAT/enhancer-binding protein beta (Homo sapiens) (P17676 whole entry, looked up): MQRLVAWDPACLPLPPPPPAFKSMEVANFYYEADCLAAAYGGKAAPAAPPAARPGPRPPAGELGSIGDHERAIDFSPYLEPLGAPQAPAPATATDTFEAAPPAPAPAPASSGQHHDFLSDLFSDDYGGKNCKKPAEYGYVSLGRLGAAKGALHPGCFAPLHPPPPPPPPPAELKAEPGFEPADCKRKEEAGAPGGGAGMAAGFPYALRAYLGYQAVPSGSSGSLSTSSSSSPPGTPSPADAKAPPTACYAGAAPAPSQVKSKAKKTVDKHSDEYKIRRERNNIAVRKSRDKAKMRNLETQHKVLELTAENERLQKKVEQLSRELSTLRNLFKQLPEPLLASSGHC

SMILES | outcome | AC50
Nc1ccc(-c2ccc(N)c(N)c2)cc1N | inactive | 
CCOP(O)OCC | inactive | 
C#CC1(O)CCCCC1 | inactive | 
O=c1[nH]c(Cl)c(Cl)cc1Cl | inactive | 
CCC(C)c1cc(C(C)(C)C)cc(-n2nc3ccccc3n2)c1O (stereo not drawn) | inactive | 
[CH3][Sn]([Cl])([Cl])[Cl] | inactive | 
Nc1c(Cl)c(Cl)c(Cl)c(Cl)c1Cl | inactive | 
COC(=O)c1ccccc1S(=O)(=O)NC(=O)Nc1nc(C)cc(C)n1 | inactive | 
Nc1ccccc1C(=O)OCCc1ccccc1 | inactive | 
N#Cc1cccc(C#N)c1 | inactive | 
O=C(O)CCCc1ccc(N(CCCl)CCCl)cc1 | inactive | 
Nc1cc(Cl)cc(Cl)c1 | inactive | 
COc1ncc(F)c2nc(S(=O)(=O)Nc3c(F)cccc3F)nn12 | inactive | 
COC(C)(C)CCC[C@H](C)C/C=C/C(C)=C/C(=O)OC(C)C | inactive | 
[CH3][Sn]([CH3])([Cl])[Cl] | inactive | 
BrCBr | inactive | 
CCc1cccc(C)c1N(C(=O)CCl)[C@@H](C)COC | inactive | 
O=P1(NCCCl)OCCCN1CCCl (stereo not drawn) | inactive | 
CC(Cc1ccc(C(C)(C)C)cc1)CN1C[C@@H](C)O[C@@H](C)C1 (stereo partly drawn) | inactive | 
O=C(O)c1cc[c]([Hg][Cl])cc1 | inactive | 

SMILES | outcome | AC50
C[N+](C)(C)CC(=O)O | inactive | 
O=S(=O)(c1ccccc1)c1ccccc1 | inactive | 
Clc1ccc(-c2ccccc2)cc1 | inactive | 
CN(C)C(=O)C(c1ccccc1)c1ccccc1 | inactive | 
C=CCc1ccc(OC(=O)Cc2ccccc2)c(OC)c1 | inactive | 
O=P(O)(Oc1ccccc1)Oc1ccccc1 | inactive | 
CC1CCCC1.[C-]#[O+].[C-]#[O+].[C-]#[O+].[Mn] | inactive | 
O=C(O)COc1ccccc1 | inactive | 
[Cl][Sb]([Cl])[Cl] | inactive | 
CCC(=O)c1ccc(Cl)cc1 | inactive | 
Cc1ccc(N(SC(F)(Cl)Cl)S(=O)(=O)N(C)C)cc1 | inactive | 
CC1(C)CC(=O)CC(C)(C)N1[O] | inactive | 
SCc1ccco1 | inactive | 
O=CNC(N1CCN(C(NC=O)C(Cl)(Cl)Cl)CC1)C(Cl)(Cl)Cl (stereo not drawn) | inactive | 
Oc1cc(Cl)ccc1Cl | inactive | 
O=[N+]([O-])c1cc(C(F)(F)F)c(Cl)c([N+](=O)[O-])c1Cl | inactive | 
C[C@]12CCC(=O)C(O)=C1CC[C@@H]1[C@@H]2CC[C@]2(C)C(=O)CC[C@@H]12 | inactive | 
CSc1nc(N=[N+]=[N-])nc(NC(C)C)n1 | inactive | 
O=[N+]([O-])O.O=[N+]([O-])O.[Cd] |  | 1830 nM (active)
